Measured values: paper PMC9838217, “Structure of SALL4 zinc finger domain reveals link between AT-rich DNA binding and Okihiro syndrome”
Numbering of substitutions follows the chain as printed.

Experiments:
Experiment in all cases: HT-SELEX; high values mean tight binding
Conditions in all cases: protein: recombinant; vector His6-GST; dsDNA, one strand shown
[1] = target: T1, SALL4 ZFC4 WT (HT-SELEX) (Mus musculus, UniProt Q8BX22 870-940)
T1 sequence: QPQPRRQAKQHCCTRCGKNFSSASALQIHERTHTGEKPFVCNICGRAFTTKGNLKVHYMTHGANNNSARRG
Procedure, shortened: (§1)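 Recombinant mouse SALL4 zinc finger cluster 4 (residues 870–940, 1 µg), purified, was mixed with library DNA (1.5 µg in the first cycle, 200 ng thereafter) in 100 µl of buffer containing 10 mM Tris–HCl pH 7.5, 50 mM NaCl, poly(dI-dC) and DTT, and left for 10 min at room temperature. Complexes were captured on Ni2+ beads, washed, amplified by PCR and reselected for up to 6 cycles in triplicate, after which MiSeq sequencing and a 6-mer scan followed. Binding signal is the read fraction of each canonical k-mer, given as fold change relative to the starting random library.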

[2] = target: T2, SALL4 ZFC4 R900W (HT-SELEX) (Mus musculus, UniProt Q8BX22 870-940, R900W)
T2 sequence: T1 sequence with R31W
Procedure, shortened: as §1

[3] = target: T3, SALL4 ZFC4 G921D (HT-SELEX) (Mus musculus, UniProt Q8BX22 870-940, G921D)
T3 sequence: T1 sequence with G52D
Procedure, shortened: as §1

GCTATA
binding signal [1]: 1.13 ± 0.0575 fold-change vs cycle 0
binding signal [2]: 1.11 ± 0.0825 fold-change vs cycle 0
binding signal [3]: 1.15 ± 0.0714 fold-change vs cycle 0

ATCATC
binding signal [1]: 1.5 ± 0.034 fold-change vs cycle 0
binding signal [2]: 1.56 ± 0.0669 fold-change vs cycle 0
binding signal [3]: 1.49 ± 0.0918 fold-change vs cycle 0

TACCGA
binding signal [1]: 0.689 ± 0.0125 fold-change vs cycle 0
binding signal [2]: 0.749 ± 0.0345 fold-change vs cycle 0
binding signal [3]: 0.837 ± 0.0299 fold-change vs cycle 0

AACAGC
binding signal [1]: 0.555 ± 0.024 fold-change vs cycle 0
binding signal [2]: 0.644 ± 0.0188 fold-change vs cycle 0
binding signal [3]: 0.761 ± 0.0273 fold-change vs cycle 0

CAACTA
binding signal [1]: 1.19 ± 0.0469 fold-change vs cycle 0
binding signal [2]: 1.31 ± 0.0705 fold-change vs cycle 0
binding signal [3]: 1.29 ± 0.0584 fold-change vs cycle 0

CAGAGA
binding signal [1]: 0.765 ± 0.0216 fold-change vs cycle 0
binding signal [2]: 0.92 ± 0.0161 fold-change vs cycle 0
binding signal [3]: 0.951 ± 0.0212 fold-change vs cycle 0

CCCATC
binding signal [1]: 0.471 ± 0.0121 fold-change vs cycle 0
binding signal [2]: 0.54 ± 0.0172 fold-change vs cycle 0
binding signal [3]: 0.613 ± 0.034 fold-change vs cycle 0

ATACAT
binding signal [1]: 2.32 ± 0.0956 fold-change vs cycle 0
binding signal [2]: 2.02 ± 0.0564 fold-change vs cycle 0
binding signal [3]: 1.83 ± 0.109 fold-change vs cycle 0

CCGAAG
binding signal [1]: 0.38 ± 0.0225 fold-change vs cycle 0
binding signal [2]: 0.441 ± 0.0244 fold-change vs cycle 0
binding signal [3]: 0.553 ± 0.046 fold-change vs cycle 0

CATGCC
binding signal [1]: 0.31 ± 0.0224 fold-change vs cycle 0
binding signal [2]: 0.354 ± 0.0129 fold-change vs cycle 0
binding signal [3]: 0.48 ± 0.0491 fold-change vs cycle 0

AACAAA
binding signal [1]: 1.75 ± 0.107 fold-change vs cycle 0
binding signal [2]: 1.8 ± 0.139 fold-change vs cycle 0
binding signal [3]: 1.64 ± 0.143 fold-change vs cycle 0

ATGCAG
binding signal [1]: 0.674 ± 0.0311 fold-change vs cycle 0
binding signal [2]: 0.754 ± 0.0134 fold-change vs cycle 0
binding signal [3]: 0.818 ± 0.0231 fold-change vs cycle 0

ATTGAG
binding signal [1]: 1.27 ± 0.0638 fold-change vs cycle 0
binding signal [2]: 1.38 ± 0.0358 fold-change vs cycle 0
binding signal [3]: 1.36 ± 0.122 fold-change vs cycle 0

CCCTAG
binding signal [1]: 0.516 ± 0.0342 fold-change vs cycle 0
binding signal [2]: 0.601 ± 0.0265 fold-change vs cycle 0
binding signal [3]: 0.667 ± 0.029 fold-change vs cycle 0

CCTAAA
binding signal [1]: 1.13 ± 0.0805 fold-change vs cycle 0
binding signal [2]: 1.27 ± 0.0327 fold-change vs cycle 0
binding signal [3]: 1.18 ± 0.0527 fold-change vs cycle 0

GGTCAA
binding signal [1]: 0.661 ± 0.0198 fold-change vs cycle 0
binding signal [2]: 0.78 ± 0.0273 fold-change vs cycle 0
binding signal [3]: 0.867 ± 0.0299 fold-change vs cycle 0

AGGTAC
binding signal [1]: 0.804 ± 0.0355 fold-change vs cycle 0
binding signal [2]: 0.942 ± 0.0186 fold-change vs cycle 0
binding signal [3]: 0.9735 ± 0.00829 fold-change vs cycle 0

ACGGTA
binding signal [1]: 0.715 ± 0.031 fold-change vs cycle 0
binding signal [2]: 0.817 ± 0.0376 fold-change vs cycle 0
binding signal [3]: 0.852 ± 0.0147 fold-change vs cycle 0

GCTACA
binding signal [1]: 0.6 ± 0.0288 fold-change vs cycle 0
binding signal [2]: 0.67 ± 0.0106 fold-change vs cycle 0
binding signal [3]: 0.752 ± 0.0182 fold-change vs cycle 0

GGATAC
binding signal [1]: 0.871 ± 0.0477 fold-change vs cycle 0
binding signal [2]: 1.02 ± 0.0352 fold-change vs cycle 0
binding signal [3]: 1.03 ± 0.0426 fold-change vs cycle 0

CTAGCA
binding signal [1]: 0.695 ± 0.0294 fold-change vs cycle 0
binding signal [2]: 0.782 ± 0.0282 fold-change vs cycle 0
binding signal [3]: 0.86 ± 0.0269 fold-change vs cycle 0

GCAGTA
binding signal [1]: 0.609 ± 0.0122 fold-change vs cycle 0
binding signal [2]: 0.693 ± 0.0275 fold-change vs cycle 0
binding signal [3]: 0.766 ± 0.032 fold-change vs cycle 0

AATAAA
binding signal [1]: 3.71 ± 0.274 fold-change vs cycle 0
binding signal [2]: 2.68 ± 0.197 fold-change vs cycle 0
binding signal [3]: 2.21 ± 0.297 fold-change vs cycle 0

ATTTCG
binding signal [1]: 1.02 ± 0.0756 fold-change vs cycle 0
binding signal [2]: 0.985 ± 0.0219 fold-change vs cycle 0
binding signal [3]: 1.06 ± 0.0262 fold-change vs cycle 0

CGCAAA
binding signal [1]: 0.335 ± 0.00942 fold-change vs cycle 0
binding signal [2]: 0.376 ± 0.0263 fold-change vs cycle 0
binding signal [3]: 0.498 ± 0.0731 fold-change vs cycle 0

AATTTC
binding signal [1]: 2.1 ± 0.178 fold-change vs cycle 0
binding signal [2]: 1.76 ± 0.0861 fold-change vs cycle 0
binding signal [3]: 1.64 ± 0.101 fold-change vs cycle 0

ATTTAC
binding signal [1]: 1.95 ± 0.0871 fold-change vs cycle 0
binding signal [2]: 1.9 ± 0.0674 fold-change vs cycle 0
binding signal [3]: 1.69 ± 0.111 fold-change vs cycle 0

ATCAGC
binding signal [1]: 0.664 ± 0.0167 fold-change vs cycle 0
binding signal [2]: 0.738 ± 0.048 fold-change vs cycle 0
binding signal [3]: 0.836 ± 0.0337 fold-change vs cycle 0

AAAAGC
binding signal [1]: 0.816 ± 0.0288 fold-change vs cycle 0
binding signal [2]: 0.899 ± 0.0164 fold-change vs cycle 0
binding signal [3]: 0.953 ± 0.0234 fold-change vs cycle 0

AATCGG
binding signal [1]: 0.593 ± 0.0172 fold-change vs cycle 0
binding signal [2]: 0.657 ± 0.021 fold-change vs cycle 0
binding signal [3]: 0.763 ± 0.0166 fold-change vs cycle 0

CTGAAG
binding signal [1]: 0.866 ± 0.0297 fold-change vs cycle 0
binding signal [2]: 1.01 ± 0.0356 fold-change vs cycle 0
binding signal [3]: 1.03 ± 0.0122 fold-change vs cycle 0

TCAGCA
binding signal [1]: 0.676 ± 0.0405 fold-change vs cycle 0
binding signal [2]: 0.74 ± 0.0606 fold-change vs cycle 0
binding signal [3]: 0.841 ± 0.0603 fold-change vs cycle 0

TGAGCA
binding signal [1]: 0.639 ± 0.0443 fold-change vs cycle 0
binding signal [2]: 0.737 ± 0.0106 fold-change vs cycle 0
binding signal [3]: 0.843 ± 0.0202 fold-change vs cycle 0

CAAAAA
binding signal [1]: 1.52 ± 0.0617 fold-change vs cycle 0
binding signal [2]: 1.38 ± 0.0576 fold-change vs cycle 0
binding signal [3]: 1.35 ± 0.0641 fold-change vs cycle 0

AGATCG
binding signal [1]: 0.674 ± 0.0467 fold-change vs cycle 0
binding signal [2]: 0.774 ± 0.0175 fold-change vs cycle 0
binding signal [3]: 0.926 ± 0.0361 fold-change vs cycle 0

GGTAAC
binding signal [1]: 0.927 ± 0.0412 fold-change vs cycle 0
binding signal [2]: 1.08 ± 0.0236 fold-change vs cycle 0
binding signal [3]: 1.06 ± 0.0314 fold-change vs cycle 0

AGGTCA
binding signal [1]: 0.772 ± 0.0359 fold-change vs cycle 0
binding signal [2]: 0.893 ± 0.023 fold-change vs cycle 0
binding signal [3]: 0.972 ± 0.0353 fold-change vs cycle 0

ATGCTC
binding signal [1]: 0.663 ± 0.0343 fold-change vs cycle 0
binding signal [2]: 0.754 ± 0.0376 fold-change vs cycle 0
binding signal [3]: 0.845 ± 0.0337 fold-change vs cycle 0

CCAAGA
binding signal [1]: 0.78 ± 0.0182 fold-change vs cycle 0
binding signal [2]: 0.888 ± 0.03 fold-change vs cycle 0
binding signal [3]: 0.931 ± 0.0131 fold-change vs cycle 0

ACGTGG
binding signal [1]: 0.369 ± 0.00823 fold-change vs cycle 0
binding signal [2]: 0.462 ± 0.0221 fold-change vs cycle 0
binding signal [3]: 0.54 ± 0.0513 fold-change vs cycle 0

CAAACC
binding signal [1]: 0.669 ± 0.0487 fold-change vs cycle 0
binding signal [2]: 0.765 ± 0.014 fold-change vs cycle 0
binding signal [3]: 0.864 ± 0.0462 fold-change vs cycle 0

CCCTTC
binding signal [1]: 0.486 ± 0.0255 fold-change vs cycle 0
binding signal [2]: 0.614 ± 0.0191 fold-change vs cycle 0
binding signal [3]: 0.653 ± 0.0312 fold-change vs cycle 0

ACTTAG
binding signal [1]: 1.38 ± 0.0593 fold-change vs cycle 0
binding signal [2]: 1.56 ± 0.0417 fold-change vs cycle 0
binding signal [3]: 1.42 ± 0.0798 fold-change vs cycle 0

TACGAA
binding signal [1]: 1.17 ± 0.0583 fold-change vs cycle 0
binding signal [2]: 1.27 ± 0.067 fold-change vs cycle 0
binding signal [3]: 1.22 ± 0.0855 fold-change vs cycle 0

AGTCTC
binding signal [1]: 0.837 ± 0.0339 fold-change vs cycle 0
binding signal [2]: 0.9527 ± 0.00762 fold-change vs cycle 0
binding signal [3]: 1 ± 0.0392 fold-change vs cycle 0

CTGTAA
binding signal [1]: 1.29 ± 0.062 fold-change vs cycle 0
binding signal [2]: 1.42 ± 0.0769 fold-change vs cycle 0
binding signal [3]: 1.33 ± 0.121 fold-change vs cycle 0

GGGAGA
binding signal [1]: 0.48 ± 0.0185 fold-change vs cycle 0
binding signal [2]: 0.566 ± 0.0484 fold-change vs cycle 0
binding signal [3]: 0.638 ± 0.033 fold-change vs cycle 0

GTGACA
binding signal [1]: 0.691 ± 0.0164 fold-change vs cycle 0
binding signal [2]: 0.813 ± 0.0124 fold-change vs cycle 0
binding signal [3]: 0.852 ± 0.0256 fold-change vs cycle 0

GTTAAC
binding signal [1]: 1.39 ± 0.126 fold-change vs cycle 0
binding signal [2]: 1.53 ± 0.0957 fold-change vs cycle 0
binding signal [3]: 1.38 ± 0.101 fold-change vs cycle 0

AAATAT
binding signal [1]: 5.57 ± 0.542 fold-change vs cycle 0
binding signal [2]: 2.36 ± 0.147 fold-change vs cycle 0
binding signal [3]: 2.07 ± 0.227 fold-change vs cycle 0

ATAGAG
binding signal [1]: 1.4 ± 0.0362 fold-change vs cycle 0
binding signal [2]: 1.43 ± 0.0403 fold-change vs cycle 0
binding signal [3]: 1.38 ± 0.0574 fold-change vs cycle 0

ATTACC
binding signal [1]: 1.49 ± 0.0761 fold-change vs cycle 0
binding signal [2]: 1.51 ± 0.105 fold-change vs cycle 0
binding signal [3]: 1.43 ± 0.105 fold-change vs cycle 0

AGTAAT
binding signal [1]: 2.39 ± 0.144 fold-change vs cycle 0
binding signal [2]: 2.3 ± 0.183 fold-change vs cycle 0
binding signal [3]: 1.99 ± 0.219 fold-change vs cycle 0

CATGAC
binding signal [1]: 0.822 ± 0.0546 fold-change vs cycle 0
binding signal [2]: 0.938 ± 0.0407 fold-change vs cycle 0
binding signal [3]: 1 ± 0.0669 fold-change vs cycle 0

GTATAC
binding signal [1]: 1.25 ± 0.0389 fold-change vs cycle 0
binding signal [2]: 1.39 ± 0.0328 fold-change vs cycle 0
binding signal [3]: 1.34 ± 0.0932 fold-change vs cycle 0

TAAAGA
binding signal [1]: 2.04 ± 0.114 fold-change vs cycle 0
binding signal [2]: 2.15 ± 0.111 fold-change vs cycle 0
binding signal [3]: 1.82 ± 0.201 fold-change vs cycle 0

AGACTG
binding signal [1]: 0.764 ± 0.0533 fold-change vs cycle 0
binding signal [2]: 0.926 ± 0.0316 fold-change vs cycle 0
binding signal [3]: 0.92 ± 0.0254 fold-change vs cycle 0

ATAAGG
binding signal [1]: 1.55 ± 0.0418 fold-change vs cycle 0
binding signal [2]: 1.63 ± 0.0717 fold-change vs cycle 0
binding signal [3]: 1.46 ± 0.077 fold-change vs cycle 0

GGGAAC
binding signal [1]: 0.517 ± 0.0146 fold-change vs cycle 0
binding signal [2]: 0.591 ± 0.0347 fold-change vs cycle 0
binding signal [3]: 0.653 ± 0.041 fold-change vs cycle 0

GTTGTA
binding signal [1]: 1.18 ± 0.0293 fold-change vs cycle 0
binding signal [2]: 1.31 ± 0.0256 fold-change vs cycle 0
binding signal [3]: 1.28 ± 0.0242 fold-change vs cycle 0
